Data reported in PubChem BioAssay (NCATS).
Results filed as inconclusive are left out. A call without a number means that no potency is given here. Activity calls are given as the source filed them. Unless noted, the call rests on the fitted dose curve; in most records, active means well fitted curve in the direction sought with a large enough effect; inconclusive means small, poorly fitted or top-dose-only effect, or another doubt; inactive means no such curve, though single readings can be large; an effect the other way counts as inactive or inconclusive.

Legend:
[1] = Confirmation and Secondary Assay for Modulators of Hemoglobin Beta Chain Splicing at IVS2 654 locus (AID 910);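 further: HeLa cells stably carrying EGFP split by mutant beta-globin IVS2-654 intron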
In short: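 HeLa cells stably expressing EGFP interrupted by β-globin IVS2-654 intron, seeded overnight in Opti-MEM/2% FCS, then treated 2 days at 37 °C. Restored splicing read as total peak GFP intensity per well by laser scanning cytometry (488 nm excitation, 500–520 nm emission); 500 nM antisense PNA as control.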

[2] = Confirmation and Secondary Assay for Modulators of Hemoglobin Beta Chain Splicing at IVS2 705 locus (AID 930);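 further: HeLa cells stably expressing the EGFP-705 splicing reporter; GFP fluorescence per well restored by corrected splicing of the IVS2-705 intron in EGFP; series mostly up to about 46 µM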
In short: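 First, HeLa EGFP-705 cells are seeded at 500/well in Optimem with 2% FCS and left overnight. Next, compound or DMSO is added for 2 days. Finally wells are laser-scanned and total peak GFP intensity scored.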

[3] = molecular target: DNA dC->dU-editing enzyme APOBEC-3G (Homo sapiens) (UniProt Q9HC16); experiment: qHTS for inhibitors of Vif-A3G interactions: Validation (AID 588379)
In short: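 Yellow fluorescence (Ex 488, Em 500-530) of Vif-coexpressing HeLa A3G-eYFP cells, scanned by Acumen cytometer, reports blocked A3G degradation. Cells plated at 700/well overnight at 37 deg C before compound addition, then a further overnight compound incubation at 37 deg C.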

[4] = NCATS anti-infectives library activity on HEK293 viability as a counter-qHTS vs the C. elegans viability qHTS (AID 1745854)
In short: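 CellTiter-Glo luminescence, read on a CCD imager, scored viability of HEK293 cells after 24 hr compound exposure at 37C. Library tested in several concentrations, 1:5 steps, up to 41.7 uM; digitonin served as control.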

[5] = NCATS anti-infectives library activity on the primary C. elegans qHTS viability assay (AID 1745855; calls by dose curve; further: potency means the concentration at half of the fitted maximal effect); settings: C. elegans worm area imaging, day 7
In short: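 Titration-based screen in worms: eggs hatched overnight in M9, L1 larvae fed TOP10 capsules in S medium with compound, incubated 21 °C for 7 days; fluorescent objects gated by size and intensity at days 0, 3 and 7.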

Sequence of DNA dC->dU-editing enzyme APOBEC-3G (Homo sapiens) (Q9HC16 whole entry, looked up): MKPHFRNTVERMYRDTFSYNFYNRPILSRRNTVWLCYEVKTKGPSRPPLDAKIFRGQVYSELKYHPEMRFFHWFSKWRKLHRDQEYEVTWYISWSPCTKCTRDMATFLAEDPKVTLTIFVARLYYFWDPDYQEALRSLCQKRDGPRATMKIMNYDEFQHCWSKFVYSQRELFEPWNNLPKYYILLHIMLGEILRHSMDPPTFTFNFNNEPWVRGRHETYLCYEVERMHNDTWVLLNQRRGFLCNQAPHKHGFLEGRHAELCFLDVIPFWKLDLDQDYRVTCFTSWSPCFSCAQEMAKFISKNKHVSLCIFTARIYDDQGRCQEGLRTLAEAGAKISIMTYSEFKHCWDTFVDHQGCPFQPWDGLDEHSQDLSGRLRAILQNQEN

SMILES: COc1c(O)cc2oc3cc(O)c(CC=C(C)C)c(O)c3c(=O)c2c1CC=C(C)C
- Potency [1]: inactive
- outcome [2]: inactive
- outcome [3]: inactive
- outcome [4]: inactive
- Potency [5]: 6.48 µM (active)
